# According to PubChem BioAssay (Tox21):
# “And” between values parts separate entries of the source, which are not always exact repeats. Identical values can stand only once. Records with an inconclusive call do not appear. Where a call stands in place of a potency, no number is given. The source made the active and inactive calls. Unless noted, the call rests on the fitted dose curve; in most records, active means well fitted curve in the direction sought with a large enough effect in the repeat runs; inconclusive means weak or mixed curves; inactive means no such curve, though single readings can be large; an effect the other way counts as inactive or inconclusive.
# System: not listed separately
# Experiment: qHTS assay to identify small molecule antagonists of the androgen receptor (AR) signaling pathway - cell viability counter screen (AID 743033; further: nearly all actives have a fitted effect of over 45% in size)
# Details: AR-bla HEK293 viability, CellTiter-Glo luminescence, 16 h; series mostly up to 58.5 µM
row,Structure (SMILES),Potency
1,CCCOC(=O)c1ccccc1O,inactive
2,CN=C(N)NCCC[C@H](N)C(=O)O,inactive
3,Nc1nc(NC2CC2)c2ncn([C@@H]3C=C[C@@H](CO)C3)c2n1,inactive
4,O=P(O)(O)CP(=O)(O)O,inactive
5,N[C@@H](Cc1ccc(O)c(O)c1)C(=O)O,inactive
6,CC(C)COC(=O)OCN1C(=O)CN(CCN2CC(=O)N(COC(=O)OCC(C)C)C(=O)C2)CC1=O,inactive
7,N[C@@H](Cc1cnc[nH]1)C(=O)O,inactive
8,CC(Cc1ccc(O)c(O)c1)C(C)Cc1ccc(O)c(O)c1 (configuration not stated),inactive
9,CCC(=O)OC(OP(=O)(CCCCc1ccccc1)CC(=O)N1C[C@H](C2CCCCC2)C[C@H]1C(=O)O)C(C)C (some centres not stated),inactive
10,C[C@@H]1O[C@@H](OC[C@H]2O[C@@H](Oc3c(-c4ccc(OCCO)c(OCCO)c4)oc4cc(OCCO)cc(O)c4c3=O)[C@H](O)[C@@H](O)[C@@H]2O)[C@H](O)[C@H](O)[C@H]1O,inactive
11,CCCCCCCCCCCCCCCCC(C(=O)O)C(O)(CC(=O)O)C(=O)O (configuration not stated),inactive
12,CC(=O)Oc1cc(C(F)(F)F)ccc1C(=O)O,inactive
13,O=C(O)COc1ccc(C(=O)c2cccs2)c(Cl)c1Cl,inactive
14,OCC1(CO)COC(C(Cl)(Cl)Cl)OC1,inactive
15,N[C@H](CO)C(=O)O,inactive
16,COc1cc2c(c(OC)c1OC)-c1c(cc3c(c1OC)OCO3)C[C@@H](C)[C@](C)(O)C2,inactive
17,O=S(=O)(O)CC(S)CS (configuration not stated),inactive
18,CNC(=O)C[C@@H](N)C(=O)N[C@@H](C(=O)N[C@@H]1C(=O)N2[C@@H]1SC(C)(C)[C@@H]2C(=O)O)c1ccc(O)cc1,inactive
19,FC(F)(F)C(F)(F)C(F)(F)C(F)(F)C(F)(F)F,inactive

# Molecular target: Androgen receptor (Homo sapiens) (UniProt P10275)
# Experiment: qHTS assay to identify small molecule antagonists of the androgen receptor (AR) signaling pathway (AID 743035; active means well fitted inhibition curve with a large enough effect in the signal ratio in the repeat runs, not every such curve was filed as active; the % refers to the signal ratio; further: potency means the concentration at half of the fitted maximal effect)
# Details: HEK293 AR-UAS-bla, R1881-stimulated, beta-lactamase FRET, 16 h; series mostly up to 58.5 µM
# Outline: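 Antagonist mode: AR-bla HEK293 cells co-treated with test compounds and agonist R1881 for 16 h at 37C, 5% CO2. Beta-lactamase activity read as FRET fluorescence after 2 h room-temperature substrate loading.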
# Androgen receptor (Homo sapiens), sequence (P10275 whole entry, looked up): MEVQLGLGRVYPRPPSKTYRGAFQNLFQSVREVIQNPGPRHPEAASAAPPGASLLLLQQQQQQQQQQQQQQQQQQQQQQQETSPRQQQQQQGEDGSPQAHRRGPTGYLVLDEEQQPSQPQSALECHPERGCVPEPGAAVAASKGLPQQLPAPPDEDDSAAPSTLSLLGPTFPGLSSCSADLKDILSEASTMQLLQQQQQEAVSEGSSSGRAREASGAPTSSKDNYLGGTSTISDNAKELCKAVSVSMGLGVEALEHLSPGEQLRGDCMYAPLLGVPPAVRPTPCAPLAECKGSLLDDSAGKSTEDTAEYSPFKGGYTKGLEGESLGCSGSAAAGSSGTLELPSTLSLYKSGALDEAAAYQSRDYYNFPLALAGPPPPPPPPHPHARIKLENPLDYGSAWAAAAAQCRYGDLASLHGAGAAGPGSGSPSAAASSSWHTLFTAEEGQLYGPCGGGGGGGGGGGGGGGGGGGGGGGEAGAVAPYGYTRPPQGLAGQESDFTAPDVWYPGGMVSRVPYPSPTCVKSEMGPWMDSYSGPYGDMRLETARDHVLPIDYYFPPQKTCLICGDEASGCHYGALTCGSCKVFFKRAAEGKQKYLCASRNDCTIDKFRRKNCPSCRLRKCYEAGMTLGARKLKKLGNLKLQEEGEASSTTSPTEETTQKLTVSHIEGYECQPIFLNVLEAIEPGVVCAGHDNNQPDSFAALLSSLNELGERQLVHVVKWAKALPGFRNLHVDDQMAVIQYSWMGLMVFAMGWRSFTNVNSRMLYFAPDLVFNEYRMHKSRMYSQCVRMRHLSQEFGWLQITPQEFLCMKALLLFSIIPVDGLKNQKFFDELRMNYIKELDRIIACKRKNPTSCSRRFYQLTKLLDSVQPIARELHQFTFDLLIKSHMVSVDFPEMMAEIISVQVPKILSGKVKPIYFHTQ
row,Structure (SMILES),Potency
1,O=P(O)(O)CP(=O)(O)O,inactive
2,C=CCc1cc(S(=O)(=O)c2ccc(O)c(CC=C)c2)ccc1O,38.9 µM (active)
3,COC(=O)C[C@](O)(CCCC(C)(C)O)C(=O)O[C@@H]1C(OC)=CC23CCCN2CCc2cc4c(cc2[C@H]13)OCO4 (some centres not stated),75.6 nM (active) and 67.4 nM (active)
4,COc1cc(NS(C)(=O)=O)ccc1Nc1c2ccccc2nc2ccccc12,0.601 µM (active)
5,N[C@@H](Cc1cnc[nH]1)C(=O)O,inactive
6,CC(C)c1ncc([N+](=O)[O-])n1C,inactive
7,C[C@@H]1O[C@@H](OC[C@H]2O[C@@H](Oc3c(-c4ccc(OCCO)c(OCCO)c4)oc4cc(OCCO)cc(O)c4c3=O)[C@H](O)[C@@H](O)[C@@H]2O)[C@H](O)[C@H](O)[C@H]1O,inactive
8,O=C(O)COc1ccc(C(=O)c2cccs2)c(Cl)c1Cl,inactive
9,O=S(=O)(O)CC(S)CS (configuration not stated),inactive

# Molecular target: Androgen receptor (Homo sapiens) (UniProt P10275)
# Experiment: qHTS assay to identify small molecule agonists of the androgen receptor (AR) signaling pathway (AID 743036; active means well fitted activation curve with a large enough effect in the signal ratio in the repeat runs, with a control signal flat, not every such curve was filed as active; the % refers to the signal ratio; further: potency means the concentration at half of the fitted maximal effect)
# Details: HEK293 AR-UAS-bla GripTite, beta-lactamase FRET ratio, 16 h; series mostly up to 62.4 µM
# Outline: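 Agonist activity was scored by beta-lactamase reporter fluorescence in stably transfected HEK293 cells exposed to compounds for 16 h at 37C and 5% CO2. Substrate loading took 2 h at room temperature.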
row,Structure (SMILES),Potency
1,O=P(O)(O)CP(=O)(O)O,inactive
2,C=CCc1cc(S(=O)(=O)c2ccc(O)c(CC=C)c2)ccc1O,inactive
3,COc1cc(NS(C)(=O)=O)ccc1Nc1c2ccccc2nc2ccccc12,10.7 µM (active)
4,N[C@@H](Cc1cnc[nH]1)C(=O)O,inactive
5,C[C@@H]1O[C@@H](OC[C@H]2O[C@@H](Oc3c(-c4ccc(OCCO)c(OCCO)c4)oc4cc(OCCO)cc(O)c4c3=O)[C@H](O)[C@@H](O)[C@@H]2O)[C@H](O)[C@H](O)[C@H]1O,inactive

# Molecular target: Androgen receptor (Homo sapiens) (UniProt P10275)
# Experiment: qHTS assay to identify small molecule agonists of the androgen receptor (AR) signaling pathway using the MDA cell line (AID 743040; further: nearly all actives have a fitted effect of over 20% in size)
# Details: MDA-kb2 AR-luc cells, MMTV luciferase, 16 h; series mostly up to 70.3 µM
# Outline: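 Cell-based luciferase reporter: MDA-kb2, MMTV promoter (AR + GR response elements). 16 h compound exposure at 37C; ONE-Glo, 30 min RT, luminescence.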
row,Structure (SMILES),Potency
1,O=P(O)(O)CP(=O)(O)O,inactive
2,C=CCc1cc(S(=O)(=O)c2ccc(O)c(CC=C)c2)ccc1O,inactive
3,COC(=O)C[C@](O)(CCCC(C)(C)O)C(=O)O[C@@H]1C(OC)=CC23CCCN2CCc2cc4c(cc2[C@H]13)OCO4 (some centres not stated),inactive
4,COc1cc(NS(C)(=O)=O)ccc1Nc1c2ccccc2nc2ccccc12,inactive
5,N[C@@H](Cc1cnc[nH]1)C(=O)O,inactive
6,CC(C)c1ncc([N+](=O)[O-])n1C,inactive
7,C[C@@H]1O[C@@H](OC[C@H]2O[C@@H](Oc3c(-c4ccc(OCCO)c(OCCO)c4)oc4cc(OCCO)cc(O)c4c3=O)[C@H](O)[C@@H](O)[C@@H]2O)[C@H](O)[C@H](O)[C@H]1O,inactive
8,CCCCCCCCCCCCCCCCC(C(=O)O)C(O)(CC(=O)O)C(=O)O (configuration not stated),inactive
9,O=C(O)COc1ccc(C(=O)c2cccs2)c(Cl)c1Cl,inactive
10,CCCC(=O)c1cc(O)c(O)cc1O,inactive
11,O=S(=O)(O)CC(S)CS (configuration not stated),inactive

# System: not listed separately
# Experiment: qHTS assay to identify small molecule antagonists of the androgen receptor (AR) signaling pathway using the MDA cell line - cell viability counter screen (AID 743041; further: nearly all actives have a fitted effect of over 45% in size; further: potency means the concentration at half of the fitted maximal effect)
# Details: MDA-kb2 viability, CellTiter-Fluor, 16 h, cells co-treated with R1881 androgen agonist; series mostly up to 70.3 µM
# Outline: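 In this qHTS counter assay, fluorescence intensity after CellTiter-Fluor addition indicated viability of MDA-kb2 AR-luc cells given compounds and R1881 for 16 h at 37C.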
row,Structure (SMILES),Potency
1,CCCOC(=O)c1ccccc1O,inactive
2,CN=C(N)NCCC[C@H](N)C(=O)O,inactive
3,Nc1nc(NC2CC2)c2ncn([C@@H]3C=C[C@@H](CO)C3)c2n1,inactive
4,O=P(O)(O)CP(=O)(O)O,inactive
5,O=C1OC(O)C(C(Cl)Cl)=C1Cl (configuration not stated),inactive
6,N[C@H](C(=O)O)[C@@H]1CC(Cl)=NO1,inactive
7,COC(=O)C[C@](O)(CCCC(C)(C)O)C(=O)O[C@@H]1C(OC)=CC23CCCN2CCc2cc4c(cc2[C@H]13)OCO4 (some centres not stated),0.0531 µM (active)
8,N[C@@H](Cc1ccc(O)c(O)c1)C(=O)O,inactive
9,c1ccc2occc2c1,inactive
10,CC1=C(/C=C/C(C)=C/C=C/C(C)=C\C(=O)O)C(C)(C)CCC1,inactive
11,Oc1ccc(Cl)cc1C1CCCC1,inactive
12,CC(C)COC(=O)OCN1C(=O)CN(CCN2CC(=O)N(COC(=O)OCC(C)C)C(=O)C2)CC1=O,inactive
13,S=C1NC=NC2N=CNC12 (configuration not stated),inactive
14,COc1cc(NS(C)(=O)=O)ccc1Nc1c2ccccc2nc2ccccc12,inactive
15,N[C@@H](Cc1cnc[nH]1)C(=O)O,inactive
16,CC(Cc1ccc(O)c(O)c1)C(C)Cc1ccc(O)c(O)c1 (configuration not stated),inactive
17,CC(C)c1ncc([N+](=O)[O-])n1C,inactive

row,Structure (SMILES),Potency
1,CCC(=O)OC(OP(=O)(CCCCc1ccccc1)CC(=O)N1C[C@H](C2CCCCC2)C[C@H]1C(=O)O)C(C)C (some centres not stated),inactive
2,C/C(=C\C(=O)OCCCCCCCCC(=O)O)C[C@@H]1OC[C@H](C[C@@H]2O[C@H]2[C@@H](C)[C@H](C)O)[C@@H](O)[C@H]1O,inactive
3,C[C@@H]1O[C@@H](OC[C@H]2O[C@@H](Oc3c(-c4ccc(OCCO)c(OCCO)c4)oc4cc(OCCO)cc(O)c4c3=O)[C@H](O)[C@@H](O)[C@@H]2O)[C@H](O)[C@H](O)[C@H]1O,inactive
4,CCCCCCCCCCCCCCCCC(C(=O)O)C(O)(CC(=O)O)C(=O)O (configuration not stated),inactive
5,CC(=O)Oc1cc(C(F)(F)F)ccc1C(=O)O,inactive
6,O=C(O)COc1ccc(C(=O)c2cccs2)c(Cl)c1Cl,inactive
7,OCC1(CO)COC(C(Cl)(Cl)Cl)OC1,inactive
8,N[C@H](CO)C(=O)O,inactive
9,COc1cc2c(c(OC)c1OC)-c1c(cc3c(c1OC)OCO3)C[C@@H](C)[C@](C)(O)C2,inactive
10,O=S(=O)(O)CC(S)CS (configuration not stated),inactive
11,CC(O)(c1ccc(Cl)cc1)c1ccc(Cl)cc1,inactive
12,CNC(=O)C[C@@H](N)C(=O)N[C@@H](C(=O)N[C@@H]1C(=O)N2[C@@H]1SC(C)(C)[C@@H]2C(=O)O)c1ccc(O)cc1,inactive
13,Cc1cc(N)c2ccccc2[n+]1CCCCCCCCCC[n+]1c(C)cc(N)c2ccccc21,7.49 µM (active)
14,O=C1c2c(O)cccc2[C@H]([C@@H]2O[C@H](CO)[C@@H](O)[C@H](O)[C@H]2O)c2cc(CO)cc(O)c21,inactive
15,CCCCCCCCOC(=O)c1cc(O)c(O)c(O)c1,48.6 µM (active)
16,FC(F)(F)C(F)(F)C(F)(F)C(F)(F)C(F)(F)F,inactive
